Bioassay records (PubChem BioAssay)
HT1080-NT tox = kills 2HG-producing HT-1080-NT fibrosarcoma cells; HT-1080-NT fibrosarcoma viability, CellTiter-Glo ATP luminescence, 48 h; Potency, µM (highest dose often 46.1 µM), for the others: at the highest dose activity, negative = less viability, hits mostly cytotoxic; 360,000 tested, 1.6% active; AID 686970;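 also: NT is the 2HG producing partner of a matched IDH1 knockdown line; 0% = DMSO-treated cells and -100% = media-only wells without cells; nearly all actives have a fitted effect of over 55% in size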
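Toxicity toward the 2HG-producing NT line was scored as %Activity, normalised to DMSO and no-cell wells, from CellTiter-Glo luminescence after 48 hours' treatment.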
ATXN viability = reduces viability in counter-screen for ATXN expression inhibitors; S2 cells (HEK-293 line with an ATXN2-luciferase reporter) viability, CellTiter-Fluor protease fluorescence, 24 h; Potency, µM (highest dose often 56.7 µM), hits mostly cytotoxic; 400,000 tested, 0.49% active; AID 651635; also: nearly all actives have a fitted effect of over 40% in size
ATXN2 expr inh = reduces ATXN2 reporter expression in HEK-293 cells. HEK-293 ATXN2-luciferase reporter, luminescence, 24 h. Potency, µM (series often up to 57 µM), inactives show at the top dose activity change, negative = inhibition, hits mostly inhibitors. 360,000 tested, 0.72% active. AID 1745845; also: % is scaled to controls: 0 for no effect and ±100 for the full control effect; nearly all actives have a fitted effect of over 55% in size
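qHTS (up to 57 uM final) was run with 24 h compound exposure of reporter cells at 37 °C. Each well was multiplexed: SteadyGlo luminescence measured ATXN2-luciferase expression after a fluorogenic Gly-Phe-AFC viability readout (25 uM final).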
TGFb SMAD3 inh = blocks TGF-b signaling | HepG2 CAGA-GFP TGF-b/SMAD3 reporter, GFP fluorescence, 18 h; TGF-beta stimulated, 500 pg/mL final | Potency, µM (top dose mostly 46.1 µM), for inactives: top-dose activity, negative = inhibition, hits mostly inhibitors | 410,000 tested, 1.2% active; also: % is scaled to controls: 0 for no effect and ±100 for the full control effect; nearly all actives have a fitted effect of over 65% in size
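TGF-beta reporter screen: HEPG2 CAGA-GFP, 1% FBS, 500 pg/mL TGF-beta final, 18 h; per-cell GFP summed per well; curves fitted and categorized by class.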
HT1080 IDH1KD tx = HT-1080 IDH1 knockdown cell toxicity (counter line) | 360,000 tested, 2% active | Potency, µM (highest dose often 46.1 µM), inactives show at the top dose activity, negative = toxicity, usual class: cytotoxic | HT-1080 IDH1 knockdown viability, ATP luminescence, 48 h | AID 686971;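 also: 0% = DMSO wells and -100% = cell-free medium wells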
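Using the IDH1-knockdown HT-1080 line run in the same batch and compound series as the NT line, viability after 48 h at 37 °C was determined by CellTiter-Glo luminescence and expressed as % activity.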
HepG2 viability = kills HepG2 cells in TGF-b inhibitor counter-screen; HepG2 CAGA-GFP viability, ATP luminescence, 18 h; Potency, µM (series often up to 46.1 µM), for the others: at the top dose activity change, negative = cytotoxicity, most hits filed as cytotoxic; 410,000 tested, 0.76% active; AID 588856
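CellTiter-Glo luminescence gave cytotoxicity after 18 hours at 37 degrees C. The cells were HepG2 CAGA-GFP in 1% FBS DMEM, stimulated with 500 pg/mL TGF-beta after compound addition. %Activity was normalised to no-cell wells (complete cell-killing) and DMSO (no toxicity), and curves were fitted and classified.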
The depositor's hits bear a star; i = inactive; ? = inconclusive; · = no result given; ! = a repeat was not active. Compounds with a hit are over-represented: about 3.8% of the library has one in this group of screens. Calls follow the shape of the dose curve; as a rule, active = well fitted curve in the direction sought with a large enough effect; inconclusive = small, poorly fitted or top-dose-only effect, or another doubt; inactive = no such curve, though single readings can be large; an effect the other way counts as inactive or inconclusive. Potency is read from the fitted curve at half-maximal effect.

SMILES | HT1080-NT tox | ATXN viability | ATXN2 expr inh | TGFb SMAD3 inh | HT1080 IDH1KD tx | HepG2 viability
Cc1ccc2c(c1)c1c3n2CCN(C(=O)CCl)C3CCC1 (stereo not drawn) | 16µM* | ? | -30% | ? | ? | -102%
Cc1ccc(C(=O)NC(=S)N2CCN(C)CC2)cc1 | -7% | i | 10% | -1% | -3% | 10µM*
CNC(=S)N/N=C(\C)c1ccc(Cl)c(Cl)c1 | -3% | i | -8% | -14% | -3% | -1%
COc1ccc(S(=O)(=O)N2CCN(CC(=O)Nc3ccc(Cl)c(C(F)(F)F)c3)CC2)cc1 | · | i | ? | ? | · | -1%
COC(=O)C1C(C(=O)OC)C1(c1ccccc1)c1ccccc1 (stereo not drawn) | 1% | i | -10% | 13% | -7% | -2%
CC1=Nc2cc(C(=O)NCCCOC(C)C)ccc2Sc2ccc(C)cc21 | 0.73µM* | i | 8% | ? | 1µM* | 1%
O=C(CCCN1C(=O)/C(=C/c2ccccc2Cl)SC1=S)Nc1ccccn1 | -2% | i | 17µM* | ? | 5% | -15%
CN(C)CCCN(C(=O)c1ccc2c(c1)CCCC2)c1nc2ccc(F)cc2s1 | -21% | i | 1% | ? | -29% | -117%
COc1ccc2c(c1)CCc1cnc(-n3ncc(C(=O)N(C)CC4CCCN(C)C4)c3C)nc1-2 (stereo not drawn) | · | i | · | · | · | ·
Clc1ccccc1/C=N/NC1=Nc2cccc3cccc1c23 | ? | 13µM* | -35% | 26% | ? | -51%
COc1ccc(C)cc1Nc1c2c(nc3ccccc13)CCC2 | ? | 6.3µM*! | ? | 7.9µM* | 1.2µM* | -17%
CCOc1cc(/C=N/Nc2cccc(C(=O)O)c2)ccc1OC(=O)c1ccccc1 | -19% | i | 14µM* | -2% | -16% | -12%
Cc1ccc(C2CC(=O)C=C(NCc3ccccc3)C2)cc1 (stereo not drawn) | ? | i | -14% | 6% | 21µM* | 0%
Cc1ccc(NC(=O)Cn2c(=O)n(Cc3ccc4c(c3)OCO4)c(=O)c3ccc(C(=O)NC4CCCCC4)cc32)cc1 | · | i | 9% | -2% | · | -16%
CO/N=C\CC(=O)Nc1ccc(Cl)cc1Cl | ? | i | -31% | -16% | 8.2µM* | 1%
COC(=O)N1C(=O)[C@@](c2ccccc2)(C2CCCCC2)N1C(=O)OC | ? | 20µM* | ? | ? | -22% | -29%
Cc1ccccc1C(=O)NC(C)c1nnc2n1CCN(Cc1ccnc3ccccc13)CC2 (stereo not drawn) | · | i | · | · | · | ·
C(=C1C=c2ccccc2=C1)c1ccc(N=Nc2ccc(C=C3C=c4ccccc4=C3)cc2)cc1 | · | · | · | -4% | · | -12%
Cn1c(CCNC(=O)c2ccco2)nc2cc(NC(=O)c3ccco3)ccc21 | 3% | i | 34% | 20% | 1% | -2%
CCc1ccccc1NC(=O)c1nn(-c2ccc(C)cc2)c(=O)c2c1c1ccccc1n2C | · | i | 10% | -10% | · | -60%
CN(C)CCCN(C(=O)c1ccc2c(c1)CCCC2)c1nc2cc3c(cc2s1)OCO3 | 18µM* | i | ? | ? | ? | -45%
COc1ccc(OC)c(CNC(=O)c2cc(S(=O)(=O)N3CCC(C)CC3)cn2C)c1 | · | i | -13% | -9% | · | -2%
N#CC1=C(N)Oc2c(ccc3ccccc23)C1c1ccsc1 (stereo not drawn) | 13µM* | ? | 43% | ? | 5.8µM* | -25%
O=C1Nc2cc(C(=O)NCCCN3CCCC3)ccc2S/C1=C/c1ccccc1F | 8% | ? | · | ? | 4% | -73%
CCOC(=O)c1[nH]c2ccc(OC)cc2c1NC(=S)N1CCN(c2ccccc2OC)CC1 | ? | i | -15% | ? | 13µM* | -12%
SMILES | HT1080-NT tox | ATXN viability | ATXN2 expr inh | TGFb SMAD3 inh | HT1080 IDH1KD tx | HepG2 viability
CCCCCC(=O)N1C[C@@H](n2cc(-c3ccc(F)cc3)nn2)[C@H](O)C[C@@H]1c1ccc(OC)cc1 | 18µM* | ? | 0% | -1% | ? | -10%
O=C(CNS(=O)(=O)Cc1ccccc1)NCc1ccccc1 | 21% | i | -12% | -1% | 18% | 7%
CCCN1CCc2c(sc(NC(=O)c3ccc(S(=O)(=O)N4CCN(C(=O)OCC)CC4)cc3)c2C(N)=O)C1 | 7.3µM* | ? | ? | 1% | 6.5µM* | -61%
CC(=O)Nc1ccc(-c2ccnc3c2CC(C)(C(=O)NCc2ccco2)O3)cc1 (stereo not drawn) | ? | ? | -16% | 12% | 2.6µM* | 0%
COc1cccc(-c2nc(SCC(=O)NC3CCCC3)c(-c3ccc(F)cc3)[nH]2)c1 | · | · | · | ? | · | -40%
Cc1ccnc(NC(=O)CN(C)S(=O)(=O)c2cccc3nsnc23)c1 | 6% | i | 2% | -11% | 3% | 4%
CCOc1ccc(C2c3c(-c4ccc(C)cc4)n[nH]c3C(=O)N2c2ccc(Cl)cc2)cc1 (stereo not drawn) | · | · | -28% | 4.5µM* | · | 13µM*
CC(C)COc1ccc(C(=O)CCN2CCCCC2)cc1 | 18µM* | i | -23% | ? | ? | -95%
Cc1cccc(OCC(=O)Nc2ccc3c(c2)nc(CCN2CCN(c4ccccn4)CC2)n3C)c1 | -21% | ? | 14µM* | -29% | ? | -9%
CC1(C)CC(=O)C=C(c2ccc(-c3ccc(OC(F)(F)F)cc3)cc2)C1=O | ? | ? | ? | 5% | 21µM* | -39%
CCn1cc(CNCc2cn(C)nc2-c2ccc(C3CCCCC3)cc2)cn1 | 15µM* | i | -3% | ? | 21µM* | -70%
O=S(=O)(c1ccc(F)cc1)N1CCN(c2nc(-c3ccc(F)cc3)nc3cc(Cl)ccc23)CC1 | · | · | · | 5% | · | -13%
Cc1oc(-c2ccccc2)nc1CCC(=O)c1ccc(CC2SC(=O)NC2=O)cc1 (stereo not drawn) | · | i | 3% | · | · | ·
CCOc1ccc(C(=O)Nc2ccc3oc(-c4cccc5ccccc45)nc3c2)cc1 | · | · | · | -38% | · | -26%
COc1ccc(S(=O)(=O)c2c(C(=O)c3ccc(C)c(C)c3)cnc3ccc(C)cc23)cc1 | · | ? | ? | 1% | · | 3%
C=CCOc1ccc(CN(C)CC(O)COc2cccc3ccccc23)cc1 (stereo not drawn) | ? | i | -25% | 18µM* | ? | 13µM*
Cc1nc(C(C)NC2CCN(c3cccc(NC(=O)c4ccncc4)c3)CC2)cs1 (stereo not drawn) | · | i | · | · | · | ·
C=C1C(=O)[C@]23C[C@H]1CC[C@H]2[C@]1(C)[C@@H](OC(C)=O)CC[C@@](C)(C(=O)O)[C@H]1C[C@@H]3O | 6.5µM* | · | 3.2µM* | 5.6µM* | 5.8µM* | -79%
COc1cccc(O)c1CN1CCCC(C(=O)c2cccc(C(F)(F)F)c2)C1 (stereo not drawn) | -14% | i | -37% | 16µM* | ? | -52%
CC(=O)NC1=C(Nc2ccc(N(C)C)cc2)C(=O)c2ccccc2C1=O | ? | ? | 13% | -28% | 13µM* | -23%
